Reference: PubChem BioAssay
Active and inactive are the calls of the source. How the calls were made is not given here.

target: Pantothenate synthetase (Mycobacterium tuberculosis (strain ATCC 25618 / H37Rv)) (UniProt P9WIL5); assay: Recombinant Mtb pantothenate synthetase (PanC) inhibitors, coupled enzyme, confirmatory (AID 375); details: coupled enzyme assay; at 10 µM, stronger effect = higher value;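 further: 0% = full reaction with vehicle and 100% = no enzyme background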
Sequence (P9WIL5 whole entry, looked up): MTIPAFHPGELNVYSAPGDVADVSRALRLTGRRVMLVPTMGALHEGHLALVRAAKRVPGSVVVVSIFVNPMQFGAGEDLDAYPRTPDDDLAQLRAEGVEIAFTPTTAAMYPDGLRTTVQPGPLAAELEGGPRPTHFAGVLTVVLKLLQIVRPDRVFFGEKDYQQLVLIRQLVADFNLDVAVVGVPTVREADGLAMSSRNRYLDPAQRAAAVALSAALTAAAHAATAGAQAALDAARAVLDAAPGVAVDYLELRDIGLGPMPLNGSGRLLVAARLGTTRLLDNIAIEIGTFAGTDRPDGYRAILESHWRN

Compound	inhibition
COc1ccc(S(=O)(=O)N2CCN(CC(=O)Nc3ccc(F)c(F)c3)CC2)cc1	7% (inactive)
O=C(Cn1c(NCCO)nc2ccccc21)c1ccccc1	6% (inactive)
CC(C)Sc1nc(N2CCCC2)c2c(c1C#N)CC(C)(C)OC2	0% (inactive)
Cc1ccc(-c2ccc(=O)n(CC(=O)NCCCN3CCCCC3C)n2)cc1 (stereo not given)	0% (inactive)
CSC1=N/C(=C\C=C\c2cccs2)C(=O)S1	1% (inactive)
COc1ccc(CCNC(=O)C2CCN(S(=O)(=O)c3cc(OC)ccc3OC)CC2)cc1	0% (inactive)
COc1ccccc1NC(=O)c1ccc(COc2ccccc2OC)o1	0% (inactive)
CCOC(=O)c1c(-c2ccc(C)o2)csc1NC(=O)CN1CCN(CC)CC1	0% (inactive)
CCOC(=O)Cn1nc(-c2ccc(Cl)cc2)cc1N	0% (inactive)
Cc1ccc(NC(=O)CN(c2ccc3c(c2)OCO3)S(=O)(=O)c2c(C)n[nH]c2C)cc1	1% (inactive)
O=S(=O)(c1cccc2nsnc12)N1CCN(c2ncccn2)CC1	0% (inactive)
Cc1c(C(=O)NCc2cccnc2)oc2ccc(S(=O)(=O)N3CCCCC3)cc12	0% (inactive)
CCOc1ccc(/C=N/n2cnnc2)cc1	3% (inactive)
CCOC(=O)N1CCC(Nc2ncnc3c2cnn3-c2ccc(C)cc2C)CC1	3% (inactive)
COc1ccccc1Nc1ncnc2c1cnn2-c1cccc(C)c1	0% (inactive)
COc1cccc(CC(NC(C)=O)C(=O)NC2CCN(c3c4c(nc5ncnn35)CCC4)CC2)c1 (stereo not given)	5% (inactive)
COc1cccc(-c2nc(CS(=O)(=O)CC(=O)N3CCc4ccccc4C3)c(C)o2)c1	4% (inactive)
COc1cccc(Nc2nnc(SCC(=O)N3CC(C)OC(C)C3)s2)c1 (stereo not given)	2% (inactive)
COc1ccccc1C(=O)N1CCN(C(=O)c2ccncc2)CC1	0% (inactive)
COc1ccc(C)cc1NC(=O)CSc1nnnn1Cc1ccccc1	2% (inactive)

Compound	inhibition
C/C(NC1CCCC1)=C(/C#N)C(N)=O	9% (inactive)
COc1ccc(OC)c(C2C3=C(CCCC3=O)Nc3c2c(=O)n(C)c(=O)n3C)c1 (stereo not given)	0% (inactive)
COc1nc(N2CCOCC2)nc(-n2cccc2)n1	2% (inactive)
O=C(O)CCc1ccc(-c2ccc(F)cc2)n1CCC(=O)O	0% (inactive)
COC(=O)C1CCN(C(=O)c2sc3nc(-c4ccc(F)cc4)cn3c2C)CC1	0% (inactive)
O=C(NCc1ccc(Cl)cc1)c1ccc(COCC(F)(F)F)o1	0% (inactive)
CC1=CC2=C(OC1N(C)C)c1cccc3cccc(c13)C2=O (stereo not given)	5% (inactive)
CCOC(=O)c1ccc(NC(=O)CCc2nc(-c3cccc(C)c3)no2)cc1	2% (inactive)
CCn1c(C)nc2cc(C(=O)OCCC(F)(F)F)ccc21	0% (inactive)
O=C(CCn1c(=S)[nH]c2cc3c(cc2c1=O)OCO3)N1CCN(C2CCCCC2)CC1	0% (inactive)
O=[n+]1c2c(n([O-])c3cc(F)c(N4CCCC4)cc31)CCC2	9% (inactive)
COc1ccc(S(=O)(=O)Nc2cc(C)on2)cc1OC	0% (inactive)
CN(Cc1nc(-c2ccncc2)no1)S(=O)(=O)c1ccccc1	6% (inactive)
CCC(C)C(NC(=O)C1CCC(C)CC1)C(=O)NCc1cccnc1 (stereo not given)	6% (inactive)
CCCCCCNC(=O)Cc1c(O)c2ccccc2[nH]c1=O	5% (inactive)
COc1cc(C(=O)OCC(=O)N(C)Cc2ccccc2)cc(OC)c1OC	0% (inactive)
Cc1ccc(CS(=O)(=O)Cc2ccc(C(=O)NCc3ccccn3)o2)cc1	0% (inactive)
CCCCC(CC)C(=O)Nc1ccccc1C#N (stereo not given)	0% (inactive)
Cc1csc(NC(=O)c2cccs2)n1	0% (inactive)
O=C(Sc1nnnn1C1CCCCC1)c1cccs1	0% (inactive)
